# Test results taken from PubChem BioAssay AID372 (MTDP, 2006).
# About 770 (0.77%) of roughly 100,000 compounds were called active. Shown is part of a subset that was picked to be rich in actives. A number with no mark means an inactive call. No stated cut-off is given here; in the data, active means inhibition above about 50%; inactive means the rest.
# Molecular target: Gag-Pol polyprotein (Human immunodeficiency virus type 1 group M subtype B (isolate HXB2)) (UniProt P04585)
# Test: RNase H inhibition, HIV 1 Gag Pol polyprotein, FRET biochemical assay, screening (AID 372)
# Conditions: HIV-1 RT RNase H, FRET RNA/DNA substrate fluorescence; at 10 µM; stronger effect = higher value
row,SMILES,inhibition
1,O=C(Nc1ccccc1C#Cc1ccccc1)C(c1ccccc1)c1ccccc1,8%
2,CCOc1ccc(C(=O)NC(=S)Nc2cc(-c3nc4ccc(C)cc4o3)ccc2Cl)cc1,29%
3,Oc1[nH]c2ccc(Br)cc2c1N=Nc1ccccn1,2%
4,COc1ccccc1/C=C/C(=O)c1c(-c2ccccc2)c2cc(Br)ccc2[nH]c1=O,57% (active)
5,O=C(NC(=S)Nc1ccc2oc(-c3ccc(F)cc3)nc2c1)c1ccc(Cl)cc1,0%
6,COc1ccc(C2CC(=O)C3=C(C2)Nc2ccccc2NC3c2cccc(Cl)c2Cl)cc1OC (centres undefined),16%
7,CC(C)c1ccccc1OCCCN1CCCCC1,56% (active)
8,CCCCOc1ccc(C(=O)NC(=S)Nc2cccc(Cl)c2Cl)cc1,15%
9,Cc1ccc(N=Cc2c(O)n(Cc3ccccc3)c(=O)[nH]c2=O)cc1,46%
10,Cc1ccc(N(Cc2ccc(C(=O)N/N=C/c3ccc(OC4CSC4)cc3)cc2)S(C)(=O)=O)cc1C,56% (active)
11,C=CCN1C(=O)C(O)=C(C(C)=O)C1c1ccc(Br)cc1 (centres undefined),8%
12,COc1cc(Br)cc2c1OC1(C=C2)c2ccccc2-c2ccccc2N1C (centres undefined),50% (active)
13,Cc1ccccc1-c1nc2cc(NC(=O)c3ccc(-c4ccccc4[N+](=O)[O-])o3)ccc2o1,37%
14,COc1cc(NC(=S)NC(=O)c2ccc(Cl)cc2)ccc1NC(=O)c1cc2ccccc2o1,54% (active)
15,COC(=O)C1=C(C)N(C)C(=O)NC1c1ccccc1I (centres undefined),5%
16,CCOC(=O)C1=C(c2ccccc2)S/C(=C2/C(=S)C(C)(C)Nc3ccc(C(c4ccccc4)(c4ccccc4)c4ccccc4)cc32)S1,27%
17,COc1ccc(/C=C2\SC(=S)N(Nc3ccccc3)C2=O)cc1OC,55% (active)
18,Nc1ccc(-c2nc3ccccc3[nH]2)c(N)c1,4%
19,Nc1nc(CN2C(=O)c3ccccc3C2=O)cs1,2%
20,COc1cccc(N=Cc2c(O)ccc3ccccc23)c1,13%
21,CCN(CC)C(=O)c1sc(NC(=O)/C=C/C(=O)O)c(C(=O)OC)c1C,70% (active)
22,O=C1/C(=C/c2cccnc2)SC(=S)N1c1cccc(F)c1,3%
23,CC1CC(N(c2ccccc2)S(=O)(=O)c2ccc(Cl)cc2)c2ccccc2N1 (centres undefined),60% (active)

row,SMILES,inhibition
1,Cc1cccc(N2C(=O)/C(=C/c3cccn3-c3ccccc3)C(=O)NC2=S)c1C,30%
2,COc1ccc(OCC(=O)Nc2sc3c(c2C(N)=O)CCCC3)cc1,41%
3,O=C1C(=Cc2ccc(I)o2)C(=O)c2ccccc21,9%
4,CCOC(=O)C(=Cc1ccc(OCc2ccc([N+](=O)[O-])cc2)c(OC)c1)C(=O)OCC,59% (active)
5,Cc1cccc(C=Nn2c(-c3ccccc3)n[nH]c2=S)c1,22%
6,CC(=O)Nc1ccc(S(=O)(=O)Oc2cccc(/C=C3\SC(=S)NC3=O)c2)cc1,8%
7,COc1ccc(C(=O)NC(=S)Nc2cccc(-c3nc4cc(C)ccc4o3)c2)cc1[N+](=O)[O-],23%
8,COC(=O)C1=C(C(=O)OC)SC2(S1)C(C(=O)OC)=C(C(=O)OC)SC1=C2c2ccccc2N(C)C1(C)C,11%
9,COc1cc(C(=O)N/C(=C/c2cccc([N+](=O)[O-])c2)C(=O)Nc2ccc(C)cc2)cc(OC)c1OC,7%
10,COCCOC(=O)C1=C(C)NC(=S)NC1c1cc(OC)ccc1OC (centres undefined),15%
11,O=C(Nc1nccs1)c1sc2ccccc2c1Cl,7%
12,CCc1c(C)sc(NC(=O)c2ccc(OC)c(OC)c2)c1C(=O)OC,16%
13,COc1cccc(/C=N/N2CCN(Cc3cccc4ccccc34)CC2)c1O,8%
14,CCOC(=O)C1=C(C)N=c2s/c(=C\c3ccc(-c4ccc(Cl)cc4Cl)o3)c(=O)n2C1c1ccc(OC)cc1 (centres undefined),12%
15,COc1ccc(CNC(=O)C(=O)NCc2ccc(Cl)cc2)cc1,15%
16,CC(=O)Nc1ccc(N2C(=O)/C(=C/c3ccc([N+](=O)[O-])cc3)C=C2c2ccccc2)cc1,0%
17,COc1ccc(S(=O)(=O)Oc2cccc(/C=C3\SC(=S)NC3=O)c2)cc1,20%
18,O=C(Nc1ncc(S(=O)(=O)c2ccc([N+](=O)[O-])cc2)s1)c1ccc(Cl)cc1Cl,6%
19,COC(=O)c1c(NC(=S)Nc2ccccc2)sc2c1CCCC2,59% (active)
20,CCOc1ccc(C(=O)Nc2ccc(-c3nc4ccc(C)cc4o3)cc2)cc1Cl,59% (active)
21,COc1ccc(/C=C2/SC(=O)N(CNc3ccccc3)C2=O)cc1,9%
22,COc1ccc(CNC(=O)CN(Cc2ccccc2)S(=O)(=O)c2ccccc2)cc1,10%
23,O=C(/C=C/c1cccs1)Nc1ncc(Cc2ccccc2Cl)s1,4%

row,SMILES,inhibition
1,O=C(Nc1ccccc1)c1ccc2c(c1)C(=O)N(c1cccc(N3C(=O)c4ccc(C(=O)Nc5ccccc5)cc4C3=O)n1)C2=O,8%
2,Ic1cccc(-c2nc(-c3cccnc3)no2)c1,55% (active)
3,N#C/C(=C/c1ccc(Sc2ccccc2)o1)c1nc2ccccc2[nH]1,15%
4,O=C(COc1ccc(Br)cc1Cl)Nc1ccc2c(c1)OCO2,18%
5,CS(=O)(=O)N(CC(=O)NCCSCc1ccccc1Cl)c1ccc(Br)cc1,50% (active)
6,O=C(NCc1ccco1)c1ccc(Cl)cc1,0%
7,Cc1cc(C)c(C#N)c(SCC(=O)Nc2ccc(Cl)cc2)n1,1%
8,COc1ccc(Br)cc1/C=C/C(=O)Nc1ccc(O)c(-c2nc3ccccc3o2)c1,14%
9,CCOc1ccc(C(=O)Nc2ccc3oc(-c4ccc(CC)cc4)nc3c2)cc1[N+](=O)[O-],16%
10,Cc1cccc(N2CCN(CN3C(=O)/C(=C/c4ccc(C)o4)SC3=S)CC2)c1,2%
11,O=C(Cc1ccccc1)Nc1ccncc1,11%
12,CCCOc1ccccc1/C=C1/SC(N2CCN(c3ccc(Cl)cc3)CC2)=NC1=O,12%
13,Cc1ccc(-n2c(/C=C3/C(=O)N(C)c4ccc(Br)cc43)nc3ccccc3c2=O)cc1,2%
14,CC(=O)Nc1ccc(C(=O)NCc2ccco2)cc1,57% (active)
15,COc1cc(-c2nc(-c3ccccc3)c(-c3cc([N+](=O)[O-])ccc3C)[nH]2)cc(OC)c1OC,33%
16,COc1cccc(N2C(=O)/C(=C/c3c(OC)cc(OC)cc3OC)C(=O)NC2=S)c1,1%
17,CCc1ccc(N2C(=O)/C(=C/c3ccc(-c4ccc(F)cc4)o3)C(=O)NC2=S)cc1,26%
18,O=C1NC(=S)N(c2ccc(Cl)cc2)C(=O)/C1=C/c1ccc(N2CCCC2)o1,10%
19,Nc1c(Cl)cc(Br)c2c1C(=O)c1ccccc1C2=O,6%
20,COC(=O)c1ccc(NC(=O)c2ccc3c(c2)C(=O)N(c2ccc([N+](=O)[O-])cc2)C3=O)cc1,52% (active)
21,O=C(Nc1ccc(-c2cc3ccccc3oc2=O)cc1)c1cccc(F)c1,58% (active)
22,COc1ccc(C(=O)Nc2ccc(NC(=O)c3cc4ccccc4o3)c(OC)c2)cc1Br,6%
23,CC(=O)NN1C(=O)/C(=C\c2ccc(I)o2)SC1=S,0%

row,SMILES,inhibition
1,CC(C)COc1ccc(C(=O)Nc2ccc(-c3nc4ccccc4o3)cc2)cc1,64% (active)
2,NC(=O)c1c(N)sc2c1CCCCCCCCCC2,28%
3,CCOc1cc(C(=S)N2CCCCC2)cc(Br)c1O,56% (active)
4,COc1ccc(N2CC(C(=O)N/N=C/c3ccc(OC)c(OC)c3)CC2=O)cc1 (centres undefined),3%
5,COc1cc(NC(=O)c2cccc(Br)c2)ccc1NC(=O)c1cc2ccccc2o1,51% (active)
6,C=CCn1cc(/C=c2\sc3n(c2=O)C(c2ccc(SC)cc2)C(C(=O)OCC)=C(C)N=3)c2ccccc21 (centres undefined),24%
7,S=C(Nc1ccc2nccnc2c1)Nc1cccc2ccccc12,27%
8,COc1ccc(-c2cc(C(=O)Nc3cccc(Cl)c3)c3ccccc3n2)cc1OC,14%
9,Cc1cc(C)cc(OCC(=O)Nc2cc(-c3nc4cc(C)cc(C)c4o3)ccc2C)c1,14%
10,Cc1ccc2oc(-c3ccc(NC(=O)c4ccc(C)c(C)c4)cc3)nc2c1,20%
11,O=C(COc1ccc(Br)cc1)Nc1ccc(F)cc1F,0%
12,COc1ccc(C(=O)c2ccc(Cl)cc2Cl)cc1,15%
13,CCNC(=O)/C(C#N)=C/c1ccc(O)c(OCC)c1,6%
14,O=C(/C=C/c1cccc([N+](=O)[O-])c1)Nc1ccc2oc(-c3ccccc3)nc2c1,31%
15,COc1ccc(/C=N/N(C)c2cc(C)nc(-c3ccccc3O)n2)cc1OC,18%
16,CCCc1cc2c(-c3ccccc3)cc(=O)oc2cc1OCC,22%
17,Cc1ccc2cccc(OS(=O)(=O)c3cc(Cl)ccc3C)c2n1,47%
18,CCN(CC)C(=O)CSc1nc(-c2ccccc2)c(-c2ccccc2)o1,15%
19,COc1ccc(C)cc1NC(=O)C(=O)NCc1ccc(Cl)cc1,44%
20,COc1ccccc1N=Cc1c(O)n(-c2ccccc2F)c(=O)[nH]c1=O,8%
